Bioassay records deposited in PubChem BioAssay by Johns Hopkins Ion Channel Center.
CHT PAM = CHT positive allosteric modulators, primary screen, cell-based, membrane potential dye, choline EC20 | B-score at 10 µM | actives 0.49% (n = 310,000) | CHT-expressing cells; hits give high values; LV-AA mutant CHT in HEK293 cells;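 active = initial fluorescence not abnormally high and integrated response B-score, plate-corrected, over 3 SD above library mean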
Target sequence (Q9GZV3 whole entry, looked up): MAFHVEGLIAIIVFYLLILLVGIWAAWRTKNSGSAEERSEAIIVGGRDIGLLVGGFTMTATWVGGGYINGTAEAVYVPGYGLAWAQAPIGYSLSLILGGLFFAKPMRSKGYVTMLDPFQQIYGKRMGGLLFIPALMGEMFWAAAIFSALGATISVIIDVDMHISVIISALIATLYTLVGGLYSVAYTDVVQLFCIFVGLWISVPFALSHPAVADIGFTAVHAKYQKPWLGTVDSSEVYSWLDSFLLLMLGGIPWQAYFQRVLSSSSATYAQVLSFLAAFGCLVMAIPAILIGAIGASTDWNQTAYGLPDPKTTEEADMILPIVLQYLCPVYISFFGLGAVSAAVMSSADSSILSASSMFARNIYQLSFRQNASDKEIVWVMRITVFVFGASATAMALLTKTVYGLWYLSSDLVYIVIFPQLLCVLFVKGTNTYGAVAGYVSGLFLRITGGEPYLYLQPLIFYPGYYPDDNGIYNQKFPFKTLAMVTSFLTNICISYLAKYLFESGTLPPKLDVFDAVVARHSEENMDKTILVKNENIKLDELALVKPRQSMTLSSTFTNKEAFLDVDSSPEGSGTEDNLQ
TMEM16A inh = TMEM16A chloride channel inhibitors, primary screen, cell-based, HTS. Anoctamin-1 (Mus musculus), Q8BHY3. HEK293 TMEM16A/YFP iodide influx fluorescence, ionomycin. normalized B-score (activity score, 25-100; higher = stronger inhibition) at 10 µM. actives 1.2% (n = 310,000). AID 588511, 2011;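 active = ratio plate-corrected score three or more library SD toward inhibition, starting fluorescence score within five deviations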;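 note: score derived from kinetic fluorescence span divided by baseline fluorescence per well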
ANO1 activ = TMEM16A chloride channel activators or potentiators, primary screen, cell-based, HTS; Anoctamin-1 (Mus musculus), Q8BHY3; HEK293 TMEM16A/YFP-H148Q/I152L, iodide quench fluorescence; hits give low values; B-score at 10 µM; actives 0.3% (n = 340,000); AID 623877, 2012;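 active = fluorescence-ratio B-score plate-corrected deviation score at least 3 library SD below zero, with starting fluorescence score within 5 deviations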;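 note: channel opened by trigger with iodide after compound preincubation; score built on the fluorescence ratio of max minus min over baseline; more negative score means more quench and so TMEM16A activation or potentiation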
CHT inh = inhibitors of human choline transporter CHT; High affinity choline transporter 1 (Homo sapiens), Q9GZV3; CHT-expressing cells, membrane potential dye, choline response; hits give low values; B-score at 10 µM; actives 0.86% (n = 310,000); AID 488975, 2010;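 active = B-score over 3 SD under the library average, and starting fluorescence ratio not unusually high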;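 note: choline stimulus applied at its EC90 after an EC20 pre-addition; B-score computed on integrated fluorescence ratio after choline addition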
CHT inh conf = CHT inhibitors, confirmation, cell-based, membrane potential dye, duplicate. shares compounds with CHT inh. CHT-expressing cells, choline membrane potential dye; LV-to-AA substituted CHT, HEK293 cells. CHT activity remaining % of control (hits give low values), % at 10 µM. actives 70% (n = 2,400). AID 493221, 2011;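 active = choline transporter activity left, mean of duplicates at 10 µM, below buffer-only control mean minus 3 SD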;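 note: depolarization triggered by choline at its EC90 following an EC20 pre-addition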
HEK293 MPD ctr = membrane potential effects in parental HEK293, counter-screen for CHT inhibitor project, cell-based, membrane potential dye | shares compounds with CHT inh | choline response; active = decrease or increase beyond buffer ±3SD | membrane potential ratio readout (active if shifted either direction beyond buffer ±3SD; no single direction) at 10 µM | actives 4% (n = 2,400) | AID 493222, 2011;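 note: parental cells lack the transporter so any hit is non-specific; ratio is peak minus trough fluorescence over baseline after EC90 choline challenge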
TMEM16A reconf = TMEM16A chloride channel inhibitors, confirmation, cell-based, re-confirmation; shares compounds with TMEM16A inh; HEK293 TMEM16A/YFP-H148Q, iodide quench fluorescence; ionomycin added to raise cell calcium; AID 652189, 2013; actives 39% (n = 2,300); inhibition, % at 10 µM;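 active = mean duplicate percent inhibition, scaled so buffer wells are 0 and the reference blocker 100, over three buffer SD above buffer mean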
HEK293 Ca mobil = calcium mobilization in TMEM16A/YFP HEK293 cells, confirmation, counter-screen for TMEM16A inhibitor project; shares compounds with TMEM16A inh; Fluo4 calcium mobilization; actives 2% (n = 2,300); calcium response (% of ionomycin), % at 10 µM; AID 652231, 2013;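 active = duplicate-averaged calcium signal over 20% of the ionomycin maximum, relative to buffer baseline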;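 note: each well's signal is peak minus trough fluorescence divided by its pre-addition baseline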
YFP-HEK293 quench = iodide YFP quench changes in parental YFP-HEK293, counter-screen for TMEM16A inhibitor project, cell-based; shares compounds with TMEM16A inh; ionomycin; YFP ratio F(max-min)/F0 at 10 µM; 2,300 tested, under 10 active;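 active = yellow fluorescent protein signal ratio exceeding the buffer control mean by over 5 SD of those controls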;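 note: ratio is mean of duplicate wells from kinetic YFP trace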
ClC-1 rat inh = ClC-1 chloride channel inhibition, selectivity assay for TMEM16A inhibitor project, cell-based, voltage-dependent ClC-1. shares compounds with TMEM16A inh. CHO ClC-1-YFP, iodide influx fluorescence quench; iodide control reads 0, buffer control 100. ratio percent, % at 10 µM. 2,300 tested, under 10 active;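 active = duplicate-mean ratio percent above the mean of iodide-only control wells, which defines zero, plus 5 of their SD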;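 note: higher percent means stronger block of ClC-1 iodide influx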
Large screens that a line does not name were inactive (follow-up assays come after a bar, where shown). A selection: hits, their analogues and other compounds. The true share with any hit is near 2.4%.

O=C(O)C1=CC[C@@H](c2ccc(Cl)cc2)N(S(=O)(=O)c2ccc(Cl)cc2)[C@H]1c1ccc(F)cc1	TMEM16A inh 100, CHT inh -6.3 | CHT inh conf 58% | HEK293 MPD ctr inactive | TMEM16A reconf inactive | HEK293 Ca mobil inactive | YFP-HEK293 quench inactive | ClC-1 rat inh inactive
O=S(=O)(Nc1nc2ccccc2s1)c1ccc(Cl)s1	TMEM16A inh 100, CHT inh -5.2 | CHT inh conf 56% | HEK293 MPD ctr inactive | TMEM16A reconf 30% | HEK293 Ca mobil inactive | YFP-HEK293 quench inactive | ClC-1 rat inh inactive
CN(C)C(=O)CN1CCN(Cc2cn(C)nc2-c2ccc3c(c2)OCCO3)CC1	none
CCCC(=O)Nc1cc(C(=O)O)ccc1Sc1ccc(C)cc1	none
COc1ccc(C2C3=C(CC(C)(C)CC3=O)Nc3n[nH]c(C)c32)cc1 (configuration not stated)	TMEM16A inh 100, CHT inh -7.6 | CHT inh conf inactive | HEK293 MPD ctr inactive | TMEM16A reconf inactive | HEK293 Ca mobil inactive | YFP-HEK293 quench inactive | ClC-1 rat inh inactive
O=c1c2cc(Br)ccc2nc(-c2cccc(C(F)(F)F)c2)n1O	TMEM16A inh 100, CHT inh -6 | CHT inh conf 39% | HEK293 MPD ctr inactive | TMEM16A reconf 60% | HEK293 Ca mobil 108% | YFP-HEK293 quench inactive | ClC-1 rat inh inactive
CC(C)(C)c1ccc(C(=O)Nc2ccc(Oc3cccnc3)nc2)cc1	TMEM16A inh 100, CHT inh -5.2 | CHT inh conf inactive | HEK293 MPD ctr inactive | TMEM16A reconf 31% | HEK293 Ca mobil inactive | YFP-HEK293 quench inactive | ClC-1 rat inh inactive
Cc1ccc(C(C(=O)NCc2ccc(F)cc2)N(C(=O)c2csnn2)C2CC2)cc1 (configuration not stated)	none
O=C1C2C(C(=O)N1/N=C/c1cc(Br)cc([N+](=O)[O-])c1O)C1C=CC2C12CC2 (configuration not stated)	CHT inh -7.6 | CHT inh conf 43% | HEK293 MPD ctr inactive | TMEM16A reconf 19% | HEK293 Ca mobil inactive | YFP-HEK293 quench inactive | ClC-1 rat inh inactive
Cc1nnc(SCc2cnc(-c3ccc(C(C)C)cc3)s2)n1C	TMEM16A inh 100, CHT inh -12 | CHT inh conf 49% | HEK293 MPD ctr inactive | TMEM16A reconf 24% | HEK293 Ca mobil inactive | YFP-HEK293 quench inactive | ClC-1 rat inh inactive
CCOc1ccccc1NC(=O)CSc1nc2ccccc2nc1N1CCOCC1	none
O=S(=O)(Nc1nc2ccccc2nc1Cl)c1cccc(C(F)(F)F)c1	TMEM16A inh 25, CHT inh -5.2 | CHT inh conf inactive | HEK293 MPD ctr inactive | TMEM16A reconf 21% | HEK293 Ca mobil inactive | YFP-HEK293 quench inactive | ClC-1 rat inh inactive
COc1ccccc1NC(=O)c1c(N=Cc2cccc([N+](=O)[O-])c2)cnn1C	none
C=CCNC(=O)c1onc(CSc2ccc(C(C)C)cc2)c1C(=O)O	TMEM16A inh 25, CHT inh -5.2 | CHT inh conf 61% | HEK293 MPD ctr inactive | TMEM16A reconf inactive | HEK293 Ca mobil inactive | YFP-HEK293 quench inactive | ClC-1 rat inh inactive
Cc1ccc(-c2csc(NC(=O)c3ccc(Br)cc3)c2C(=O)O)cc1	TMEM16A inh 100, CHT inh -5.3 | CHT inh conf 51% | HEK293 MPD ctr inactive | TMEM16A reconf 28% | HEK293 Ca mobil inactive | YFP-HEK293 quench inactive | ClC-1 rat inh inactive
CCC(=O)N/N=C/c1ccc(-c2ccc([N+](=O)[O-])cc2)o1	none
COc1ccc(-c2csc(NC(=O)c3cc(C)on3)c2C#N)cc1OC	none
NC(=O)c1cccc2c1C(=O)N(C1CCCCC1)C2	none
CC(NC(=O)c1cc(S(=O)(=O)N(C)C)ccc1Cl)c1ccc(-n2ccnc2)cc1 (configuration not stated)	none
O=C(COc1ccccc1)N1CCN(C(=O)COc2ccccc2)CC1	none
O=C(/C=C/c1ccccc1)NCCc1c[nH]c2ccccc12	none
CCOc1ccccc1OC(=O)c1ccco1	none
CN(c1cccc(NC(=O)Nc2cccc(Cl)c2)c1)S(C)(=O)=O	TMEM16A inh 100, CHT inh -6.7 | CHT inh conf 51% | HEK293 MPD ctr inactive | TMEM16A reconf 42% | HEK293 Ca mobil inactive | YFP-HEK293 quench inactive | ClC-1 rat inh inactive
Cc1oncc1-c1csc(-c2ccccc2Cl)n1	none
CC1(C)COCN1S(=O)(=O)c1ccc(C(=O)Nc2nnc(-c3ccc(Cl)s3)o2)cc1	TMEM16A inh 100, CHT inh -5.8 (no result: ANO1 activ) | CHT inh conf 50% | HEK293 MPD ctr inactive | TMEM16A reconf inactive | HEK293 Ca mobil inactive | YFP-HEK293 quench inactive | ClC-1 rat inh inactive
CCC(=O)Nc1c(C(=O)Nc2cccc(OC)c2)oc2ccccc12	none
Cc1csc2c(N3CCN(C(=S)Nc4ccc(C(F)(F)F)cc4)CC3)ncnc12	TMEM16A inh 100, CHT inh -6.2 | CHT inh conf 55% | HEK293 MPD ctr inactive | TMEM16A reconf inactive | HEK293 Ca mobil inactive | YFP-HEK293 quench inactive | ClC-1 rat inh inactive
Cc1ccc(F)cc1NC(=O)c1ccc(NS(=O)(=O)c2ccc(Br)s2)cc1	TMEM16A inh 25, CHT inh -7.1 | CHT inh conf 50% | HEK293 MPD ctr inactive | TMEM16A reconf inactive | HEK293 Ca mobil inactive | YFP-HEK293 quench inactive | ClC-1 rat inh inactive
